Source: PubChem BioAssay (NCI)
The panel holds about 79,000 compounds, 15% with a hit somewhere; the sample as a whole holds those more often. Active and inactive are the calls of the source. No stated cut-off is given here; in the data, active means growth inhibition above about 70%; inactive means the rest.

Tests used:
[1] = NCI Yeast Anticancer Drug Screen. Data for the rad50 strain (AID 155);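 further: 0% = growth of vehicle-only cultures of the same strain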; settings: S. cerevisiae rad50 strain growth inhibition; at 50.0 µM; active compounds read high
Outline: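 Yeast carrying a defined DNA repair defect were exposed to test compounds, and growth was compared with vehicle-treated controls to give percent inhibition.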

[2] = NCI Yeast Anticancer Drug Screen. Data for the mec2-1 strain (AID 157); settings: S. cerevisiae mec2-1 strain, at 50.0 µM, active compounds read high
Outline: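 Vehicle-treated cultures served as reference for growth inhibition of compound-exposed mec2-1 yeast.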

[3] = NCI Yeast Anticancer Drug Screen. Data for the sgs1 mgt1 strain (AID 161);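 further: 0% = growth of cultures given vehicle only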; settings: S. cerevisiae sgs1 mgt1 strain, at 50.0 µM, active compounds read high
Outline: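 Inhibition of yeast growth, normalised to vehicle-treated controls, is reported for a strain bearing genetic alterations in DNA damage repair.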

[4] = NCI Yeast Anticancer Drug Screen. Data for the cln2 rad14 strain (AID 165);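 further: 0% = growth equal to vehicle treated cultures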; settings: S. cerevisiae cln2 rad14 strain, at 50.0 µM, active compounds read high
Outline: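 Each compound was tested on cln2 rad14 yeast. Inhibition of growth was calculated against vehicle-exposed controls.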

[5] = NCI Yeast Anticancer Drug Screen. Data for the bub3 strain (AID 167); settings: S. cerevisiae bub3 mutant strain, at 50.0 µM, active compounds read high
Outline: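 Compounds were applied to a genetically altered yeast strain carrying a cell-cycle control defect. Growth inhibition was scored against vehicle-treated controls.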

[6] = NCI Yeast Anticancer Drug Screen. Data for the mlh1 rad18 strain (AID 175); settings: S. cerevisiae mlh1 rad18 strain growth inhibition; at 50.0 µM; active compounds read high
Outline: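 Vehicle-treated cultures served as the reference for growth inhibition in a yeast strain carrying DNA damage repair alterations exposed to each compound.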

| Compound | growth inhibition [1] | growth inhibition [2] | growth inhibition [3] | growth inhibition [4] | growth inhibition [5] | growth inhibition [6] |
| --- | --- | --- | --- | --- | --- | --- |
| NS(=O)(=O)c1cccc([As](=O)(O)O)c1 | -11.1% (inactive) | 10.4% (inactive) | -12.9% (inactive) | -3.55% (inactive) | -13.9% (inactive) | -3.6% (inactive) |
| O=C(O)c1ccccc1N(CCO)CCCl | -11.2% (inactive) | -10.4% (inactive) | -31.4% (inactive) | 21.6% (inactive) | -14% (inactive) | -22.8% (inactive) |
| Oc1ccc(Cl)c(Cl)c1 | -3.45% (inactive) | -32.5% (inactive) | -72.8% (inactive) | -3.1% (inactive) | -51.5% (inactive) | -13.8% (inactive) |
| Nc1nn[nH]n1 (tested in a mixture with another compound) | -4.65% (inactive) | 1.45% (inactive) | -3.7% (inactive) | -27.1% (inactive) | 0.05% (inactive) | -3.05% (inactive) |
| C[N+](C)(C)CC1CCc2ccccc2C1=O (stereo not drawn) | 89.2% (active) | 44.6% (inactive) | 69.2% (inactive) | 50.2% (inactive) | 40.5% (inactive) | 91.4% (active) |
| Cc1cc[n+](CCc2ccccc2)cc1 | 7.95% (inactive) | 15.1% (inactive) | 15.2% (inactive) | -8.35% (inactive) | 8.75% (inactive) | 9.6% (inactive) |
| C[C@]12CC[C@H]3[C@@H](CC[C@H]4N(CCCl)CCC[C@]34C)[C@@H]1CC[C@@H]2O | 15.9% (inactive) | 15.9% (inactive) | 46.5% (inactive) | 14.8% (inactive) | 69.2% (inactive) | 76.3% (active) |
| OCCCNCc1cccnc1 | 9.55% (inactive) | -3.05% (inactive) | -0.75% (inactive) | 29.2% (inactive) | -3.8% (inactive) | 25.9% (inactive) |
| CCC[CH2][Sn]([Cl])([Cl])[CH2]CCC.c1ccncc1 | 95.5% (active) | 97.5% (active) | 98.2% (active) | 98.3% (active) | 98.2% (active) | 98% (active) |
| N.N.N.N.O=N[O-].O=N[O-].[Cl-].[Co+3] | 4.25% (inactive) | 16.1% (inactive) | 2.55% (inactive) | 36.1% (inactive) | 7.25% (inactive) | 0.2% (inactive) |
| Nc1cccc(SC2CC(=O)N(c3ccc(Cl)cc3C(=O)c3ccccc3)C2=O)c1 (stereo not drawn) | 16.6% (inactive) | -4.6% (inactive) | 34.2% (inactive) | 26.4% (inactive) | 19.9% (inactive) | 22.9% (inactive) |
| CC(=O)OCC1OC(n2ncc3c(N4CC4)ncnc32)C(OC(C)=O)C1OC(C)=O (stereo not drawn) | 7.7% (inactive) | -12.6% (inactive) | -21.3% (inactive) | 6.65% (inactive) | 1.45% (inactive) | 4.25% (inactive) |
| Nc1ccc(CCC(=O)Nc2ccc(S(=O)(=O)F)cc2)c(Cl)c1 | 82.9% (active) | 84% (active) | 85.3% (active) | 92% (active) | 92% (active) | 96.5% (active) |
| CC(C)NCCc1c[nH]c2ccccc12 | 3% (inactive) | -7.15% (inactive) | 12.4% (inactive) | -60% (inactive) | 13.3% (inactive) | 1.65% (inactive) |
| Cc1ncc(C)[n+]2c(C)csc12 | 5% (inactive) | -7.95% (inactive) | -5.05% (inactive) | -0.4% (inactive) | -0.9% (inactive) | -23.4% (inactive) |
| Nc1ccc([N+](=O)[O-])cc1 | -11.2% (inactive) | 2.8% (inactive) | -14.9% (inactive) | -6.55% (inactive) | -14.7% (inactive) | -1% (inactive) |
| O=NN1CCCS1(=O)=O | 21.2% (inactive) | 17.9% (inactive) | 15.8% (inactive) | 14.3% (inactive) | 3.95% (inactive) | 18.8% (inactive) |
| O=C(CC(=O)C(F)(F)F)c1cccs1.O=C(CC(=O)C(F)(F)F)c1cccs1.O=C(CC(=O)C(F)(F)F)c1cccs1.[Tb] | -5% (inactive) | 20.6% (inactive) | 24.6% (inactive) | -27.5% (inactive) | -1.5% (inactive) | 28.2% (inactive) |
| Cc1cc[n+](C)c(Cc2ccccc2)c1C | -26.7% (inactive) | -11.1% (inactive) | -8.9% (inactive) | -26.1% (inactive) | -22% (inactive) | -28.9% (inactive) |

| Compound | growth inhibition [1] | growth inhibition [2] | growth inhibition [3] | growth inhibition [4] | growth inhibition [5] | growth inhibition [6] |
| --- | --- | --- | --- | --- | --- | --- |
| BrP(Br)(c1ccccc1)(c1ccccc1)c1ccccc1 | -1.6% (inactive) | -28.8% (inactive) | 17.1% (inactive) | 25.4% (inactive) | 10.7% (inactive) | -0.1% (inactive) |
| Oc1c(Cl)cc(Cl)cc1C1N(Cc2ccc(N(CCCl)CCCl)cc2Cl)CCCN1Cc1ccc(N(CCCl)CCCl)cc1Cl | -0.6% (inactive) | 15.6% (inactive) | 18.6% (inactive) | -6% (inactive) | -4% (inactive) | 18% (inactive) |
| CN(C)c1cccc(NC2=NCCO2)c1 | -21.3% (inactive) | -24.5% (inactive) | -27.7% (inactive) | 7.35% (inactive) | -20.4% (inactive) | -14.6% (inactive) |
| CNCCc1ccc(O)c2ccc3ccc(OC)c(O)c3c12 | 2.5% (inactive) | -7.25% (inactive) | -14.2% (inactive) | 5.25% (inactive) | -17.3% (inactive) | 4.05% (inactive) |
| N#CCC(N)C(=O)O (stereo not drawn) | 0.7% (inactive) | -11.1% (inactive) | -11.8% (inactive) | -34.4% (inactive) | -9.2% (inactive) | 8.65% (inactive) |
| CCOP(=O)(OCC)Oc1c(Cl)c(Cl)c(Cl)c(Cl)c1Cl | 70.3% (active) | 47.4% (inactive) | 86% (active) | 28.4% (inactive) | 23.9% (inactive) | 78.5% (active) |
| Nc1nc(-c2cccc(S(=O)(=O)F)c2)cs1 | 42.5% (inactive) | 20.8% (inactive) | 55.5% (inactive) | 41.5% (inactive) | 51.1% (inactive) | 34.6% (inactive) |
| NC1CC2NC3CCCCC3NC2CC1N (stereo not drawn) | 14.8% (inactive) | 6.25% (inactive) | -0.6% (inactive) | 19.5% (inactive) | -22.4% (inactive) | 6.55% (inactive) |
| CCC1(O)CC(OC2CC(N(C)C)C(OC3CC(O)C(OC4CCC(=O)C(C)O4)C(C)O3)C(C)O2)c2c(cc3c(c2O)C(=O)c2c(O)ccc(O)c2C3=O)C1C(=O)OC (stereo not drawn) | 88.8% (active) | 90.9% (active) | 90.5% (active) | 88.4% (active) | 90% (active) | 89% (active) |
| CCCCOP(=S)(N1CCCCC1)N1CCCCC1 | -8.15% (inactive) | 3.5% (inactive) | 5.75% (inactive) | 8.3% (inactive) | 2.6% (inactive) | 0.95% (inactive) |
| CCOC(=O)N[N+]12CCN(CC1)CC2 | 0.45% (inactive) | -2.65% (inactive) | 1.95% (inactive) | -12.9% (inactive) | -1.2% (inactive) | -11.1% (inactive) |
| N#CCCCCN=[N+]=[N-] | -4% (inactive) | 27.1% (inactive) | -12.6% (inactive) | 3.25% (inactive) | 20.4% (inactive) | -8.35% (inactive) |
| CC(=O)OC1CC2(C)C(=CC1C1SCCS1)CCC1C2CCC2(C)C(OC(C)=O)CCC12 (stereo not drawn) | -7.6% (inactive) | 3.2% (inactive) | -31.5% (inactive) | 14.7% (inactive) | -49.5% (inactive) | 11.3% (inactive) |
| COC1=CC2CCC3C(CCC4(C)C(OC(C)=O)CCC34)C2(C)CC1 (stereo not drawn) | 13.2% (inactive) | 10.8% (inactive) | 1.2% (inactive) | 4.1% (inactive) | -13.3% (inactive) | -6.8% (inactive) |
| CCOC(=N)CC(O)C(Cl)(Cl)Cl (stereo not drawn) | -2.05% (inactive) | 1.7% (inactive) | -10.1% (inactive) | -47.2% (inactive) | 22% (inactive) | -6.25% (inactive) |
| CCC(C(C)C)C1NC1C(C)C1CCC2C3CC=C4CC(OC(C)=O)CCC4(C)C3CCC12C (stereo not drawn) | 95.8% (active) | 99.2% (active) | 99.1% (active) | 98.3% (active) | 98.6% (active) | 98.7% (active) |
| CC(=O)Nc1cccc([As]=O)c1 (stereo not drawn) | 11.5% (inactive) | 2.75% (inactive) | 9.95% (inactive) | 7.6% (inactive) | -10.8% (inactive) | 19.1% (inactive) |
| O=P(O)(O)SP(=O)(O)O.[Mn] | -14.7% (inactive) | -14.2% (inactive) | -1.9% (inactive) | -30.2% (inactive) | -11.7% (inactive) | -16.1% (inactive) |
| NC1(C(=O)O)CCCC1 | -21.1% (inactive) | -21.9% (inactive) | -15.2% (inactive) | -63.8% (inactive) | -1.5% (inactive) | -28.1% (inactive) |
